Data reported in PubChem BioAssay AID933 (National Center for Advancing Translational Sciences (NCATS), 2007).
Results filed as inconclusive are left out. Entries that show only a call come without a potency. Values without a mark were called inactive. The source made the active and inactive calls. Calls come from the whole dose curve; as a rule, active = well fitted activation curve with a large enough effect in the signal ratio, with a control signal flat; inconclusive = small, poorly fitted or top-dose-only effect, or a change in a side signal; inactive = flat fitted curve, though single readings scatter; the % refers to the signal ratio.

Molecular target: Thyrotropin receptor (Homo sapiens) (UniProt P16473)
Sequence (P16473 whole entry, looked up): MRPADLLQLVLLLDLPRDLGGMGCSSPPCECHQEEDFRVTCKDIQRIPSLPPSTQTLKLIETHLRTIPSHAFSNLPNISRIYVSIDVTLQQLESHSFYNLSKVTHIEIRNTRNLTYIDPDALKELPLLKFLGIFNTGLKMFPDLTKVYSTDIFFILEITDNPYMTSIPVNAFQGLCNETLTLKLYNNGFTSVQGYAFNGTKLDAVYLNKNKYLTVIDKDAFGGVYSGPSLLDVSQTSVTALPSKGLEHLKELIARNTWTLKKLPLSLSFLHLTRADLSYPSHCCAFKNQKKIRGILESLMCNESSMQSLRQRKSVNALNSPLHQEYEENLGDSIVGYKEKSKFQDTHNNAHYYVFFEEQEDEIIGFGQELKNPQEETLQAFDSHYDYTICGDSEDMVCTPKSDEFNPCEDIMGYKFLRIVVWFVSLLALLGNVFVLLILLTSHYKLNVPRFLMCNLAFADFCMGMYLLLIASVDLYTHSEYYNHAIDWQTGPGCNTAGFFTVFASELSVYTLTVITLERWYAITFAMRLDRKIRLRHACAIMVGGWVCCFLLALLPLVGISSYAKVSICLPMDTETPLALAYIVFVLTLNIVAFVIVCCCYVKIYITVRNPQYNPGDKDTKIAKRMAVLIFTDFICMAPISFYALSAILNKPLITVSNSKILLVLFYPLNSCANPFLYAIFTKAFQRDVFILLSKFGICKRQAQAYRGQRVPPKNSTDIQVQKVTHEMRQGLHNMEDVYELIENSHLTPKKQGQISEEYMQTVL
Assay: Secondary Concentration-Response Assay for Agonists of the Thyroid Stimulating Hormone Receptor: HTRF Activity Detection
How it was run: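 cAMP accumulation was detected by antibody-based HTRF, excitation 330 nm, emissions 615 and 660 nm. Compounds acted for 30 min at room temperature on stably TSHR-transfected HEK 293 cells, with phosphodiesterase inhibitor RO 20-1724 (100 uM) in the medium.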

Structure (SMILES) | Potency | activation
O=C1c2ccccc2NC(c2ccccc2OCc2ccccc2)N1Cc1ccco1 (stereo unspecified) | inactive | 
CCN(CC)CCN1C(=O)c2ccccc2NC1c1cccc(F)c1 (stereo unspecified) | inactive | 
Cc1ccc(N(CC(=O)NCc2ccco2)S(=O)(=O)c2ccccc2)cc1 |  | 0.48% [at 0.00035 µM]
COc1ccc(C2Nc3ccccc3C(=O)N2Cc2ccccc2)cc1COc1ccccc1F (stereo unspecified) | inactive | 
CC1=CCC2C(=O)N(c3ccc(Br)cc3C)C(=O)C2C1 (stereo unspecified) |  | 0.113% [at 0.00035 µM]
CN1C(=O)N(C)C2(c3ccccc3)Nn3c(s/c(=C/c4ccco4)c3=O)=NC12c1ccccc1 (stereo unspecified) |  | 0.345% [at 0.00035 µM]
COc1ccc(C2Nc3ccccc3C(=O)N2Cc2ccco2)cc1COc1ccccc1F (stereo unspecified) | inactive | 
CCOc1cc(C2Nc3ccccc3C(=O)N2Cc2ccco2)ccc1OCc1ccccc1Cl (stereo unspecified) | inactive | 
CCC(C)(C)n1nnnc1CN(Cc1ccco1)Cc1cc2cc3c(cc2[nH]c1=O)OCO3 |  | 0.108% [at 0.00035 µM]
Cc1cc(C)nc(N(C#N)CC(=O)N2CCC(C(N)=O)CC2)n1 |  | 1.28% [at 0.00035 µM]
CCCN1C(=O)c2ccccc2NC1c1ccc(OC)c(COc2ccc([N+](=O)[O-])cc2)c1 (stereo unspecified) | inactive | 
CCOc1cc(C2Nc3ccccc3C(=O)N2c2ccccc2)c(Br)cc1OCC(=O)O (stereo unspecified) | inactive | 
Cc1cc(=O)[nH]c(SCCOc2ccc3c(c2)CCC3)n1 |  | 0.323% [at 0.00035 µM]
CCN(CC)CCN1C(=O)c2ccccc2NC1c1ccc(N(C)C)cc1 (stereo unspecified) | inactive | 
COc1ccc(C2Nc3ccccc3C(=O)N2c2ccccc2)cc1Cn1cc([N+](=O)[O-])cn1 (stereo unspecified) | inactive | 
Oc1ccccc1-c1cc(C(F)(F)C(F)F)nc(-c2ccccc2)n1 |  | 0.7% [at 0.00035 µM]
COc1ccc(N2C(=O)c3ccccc3NC23C(=O)N(C)c2ccccc23)cc1 (stereo unspecified) | inactive | 
Cc1ccccc1-n1nc(C)c2cc(C(=O)N3CCN(S(=O)(=O)c4ccc(F)cc4)CC3)sc21 |  | 0.202% [at 0.00035 µM]
COc1ccc(C(=O)N(Cc2ccccc2)Cc2ccc(OC)c(COc3ccc(NC(C)=O)cc3)c2)c(O)c1 | inactive | 
COc1ccc(-c2nc3ccccc3n2Cc2ccccc2)cc1COc1ccc(NC(C)=O)cc1 | inactive | 
COc1cc(OC)cc(C(=O)N(Cc2ccco2)Cc2cccs2)c1 | inactive | 
